# Measurements as given in PubChem BioAssay (Tox21).
# Values joined by “and” are separate entries in the source; they are usually repeats but may differ in a detail not shown here. Equal entries are not always repeated. Inconclusive results are not listed. Where a call stands in place of a potency, no number is given. Where a structure was tested more than once in an assay, its records may differ in their call. Active and inactive are the calls of the source. Calls follow the shape of the dose curve; as a rule, active = well fitted activation curve with a large enough effect in the signal ratio in the repeat runs (not every such curve was filed as active); inconclusive = weak or mixed curves, or effect the other way; inactive = no such curve, though single readings can be large or run the other way; the % refers to the signal ratio.
# Experiment: qHTS assay for small molecule agonists of the antioxidant response element (ARE) signaling pathway (AID 743202)
# Conditions: HepG2 ARE-bla reporter, beta-lactamase FRET, 16 h; series mostly up to 73.3 µM; activation: at the top concentration
# Description: U.S. Tox21 Program National Center for Advancing Translational Sciences [NCATS] NIH Chemical Genomics Center [NCGC] U.S. Environmental Protection Agency [EPA] National Institutes of Environmental Health Sciences [NIEHS] National Toxicology Program [NTP] U.S. Food and Drug Administration [FDA] Tox21 Assay Overview: Oxidative stress has been implicated in the pathogenesis of a variety of diseases ranging from cancer to neurodegeneration. The antioxidant response element (ARE) signaling pathway plays an important role in the amelioration of oxidative stress. The CellSensor ARE-bla HepG2 cell line (Invitrogen) can be used for analyzing the Nrf2/antioxidant response signaling pathway. Nrf2 (NF-E2-related factor 2) and Nrf1 are transcription factors that bind to AREs and activate these genes. The CellSensor ARE-bla Hep G2 cell line contains a beta-lactamase reporter gene under control of the Antioxidant Response Element (ARE) stably integrated into HepG2 cells. The activation of the report gene under culture conditions can be detected by fluorescence intensity. This cell line has been used to screen the Tox21 10K compound library to identify agonists that induce oxidative stress.
# Tox21 Assay Protocol Summary: The ARE-bla cells were dispensed at 2,000 cells/5 ul/well in 1536-well black wall/clear bottom plates using a Multidrop dispenser. After the assay plates were incubated at a 37 C/5% CO2 incubator for 5 hours, 23 nL of compounds dissolved in DMSO, positive controls or DMSO only was transferred to the assay plate by a pin tool. The plates were incubated at 37 C for 16 hours. After 1 uL of LiveBLAzer B/G FRET substrate was added using a Flying Reagent Dispenser, the plates were incubated at room temperature for 2 hours, and fluorescence intensity was measured by an Envision plate reader.
# Potency is read from the fitted curve at half-maximal effect.
Structure (SMILES),Potency,activation
Nc1c(S(=O)(=O)O)cc(Br)c2c1C(=O)c1ccccc1C2=O,27.9 µM (active),
CCCCCC/C=C/CCCCCCCC(=O)O,inactive,
CCCCCCCCCC(=O)O,,10.3% [at 94.8 µM] (inactive)
O=C(O)c1ccc([N+](=O)[O-])cc1,inactive,
O=C1O[C@H](CO)[C@@H](O)[C@H](O)[C@H]1O,,-6.73% (inactive)
CCC(=O)O,inactive,
C=CC(=O)OCCCCCCCC(C)C,inactive,
CN(CCOc1ccc(CC2SC(=O)NC2=O)cc1)c1ccccn1 (stereo not given),21.6 µM (active) and inactive,
COC(=O)c1ccccc1O,,2.16% (inactive)
NCc1cccc(CN)c1,inactive,
CCOC(=O)[C@H](CCc1ccccc1)N[C@@H](C)C(=O)N1Cc2ccccc2C[C@H]1C(=O)O,inactive,
CC[Si](OC(C)=O)(OC(C)=O)OC(C)=O,,-19.9% (inactive)
CC(C)(C)C1CCC(O)CC1 (stereo not given),inactive,
Cc1ccc(N)c(S(=O)(=O)O)c1,inactive,
CNC[C@H](O)[C@@H](O)[C@H](O)[C@H](O)CO,inactive,
Cc1cc(=O)[nH]c(C(C)C)n1,inactive,
CS(=O)(=O)c1ccc([C@@H](O)[C@@H](CO)NC(=O)C(Cl)Cl)cc1,inactive,
O=C1N=C(O)CN1/N=C/c1ccc(-c2ccc([N+](=O)[O-])cc2)o1,,0.556% (inactive)
CC1(C)O[C@@H]2C[C@H]3[C@@H]4C[C@H](F)C5=CC(=O)CC[C@]5(C)[C@H]4[C@@H](O)C[C@]3(C)[C@]2(C(=O)CO)O1,,1.22% (inactive)
NC(=O)NNc1ccccc1,inactive,

Structure (SMILES),Potency,activation
CCc1ccc(O)cc1,inactive,
CC(C)(N=C=O)c1cccc(C(C)(C)N=C=O)c1,,12.1% (inactive)
Cn1c([N+](=O)[O-])cnc1COC(N)=O,inactive,
COCC(C)O (stereo not given),inactive,
CCCCCCCCCCCCN,,-0.711% [at 94.8 µM] (inactive)
S=c1nc[nH]c2nc[nH]c12,4.74 µM (active) and 7.5 µM (active),
Cc1ccc(C)c(C)c1,inactive,
CCCCOCCOCCOC(=O)CCCCC(=O)OCCOCCOCCCC,inactive,
CC1(C)CC(N=C=O)CC(C)(CN=C=O)C1 (stereo not given),,-6.77% (inactive)
NC(=O)/N=N/C(N)=O,inactive,
c1ccc2[nH]cnc2c1,inactive,
CCCCNC(N)=O,inactive,
Oc1ccc2ccccc2c1,35.2 µM (active) and 21.7 µM (active),
CCCCCCC(C)(C)S,inactive,
CCCCC(CC)COC(C)=O (stereo not given),inactive,
CC(=O)Nc1ccc(C(=O)O)cc1,inactive,
CC(=O)CCc1ccccc1,inactive,
OCC#CCO,inactive,
CCCCC(CC)C(=O)OCCOCCOCCOC(=O)C(CC)CCCC (stereo not given),inactive,
CCOC(=O)C1OC1c1ccccc1 (stereo not given),,-3.09% [at 94.8 µM] (inactive)
